PubChem BioAssay (NCI)
The panel holds about 83,000 compounds, 20% with a hit somewhere; the sample as a whole holds those more often.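 48-hour exposure, single concentration, 96-well plates; percent growth endpoint where 0 means no net growth. Active: below 10.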 Unmarked numbers belong to inactive results. Active and inactive are the calls of the source.

These molecules were tested on NCI-H23 lung (assay: NCI-60 one-dose screen, 48 h (100 = growth as untreated, 0 = no growth, -100 = all killed)). Details: 10 µM unless noted.
Method: Growth inhibition of the NCI-H23 human Non-Small Cell Lung tumor cell line is measured as a screen for anti-cancer activity. Cells are grown in 96 well plates and exposed to the test compound for 48 hours. Compounds are tested at a single concentration, which is 10^-5 M for most compounds. The reported endpoint is percent growth (GI% or GIPRCNT), where numbers from 0 - 100% represent growth inhibition, and numbers from -100% - 0 represent cell death. For example, a value of 40 represents 60% growth inhibition. A value of 0 means no net growth occurred over the course of the experiment. A value of -40 indicates 40% of cells at the beginning of the experiment died by the end of the experiment. A value of -100 means all cells are dead at the end of the experiment.
NCI-60 Human Tumor Cell Lines Screen was performed using the standard one-dose NCI protocol, which is described in more detail at https://dtp.cancer.gov/discovery_development/nci-60/default.htm.
Compounds with GIPRCNT values below 10 were considered active. Activity score was based on GIPRCNT using the following formula: […]
Score is 0 for GIPRCNT values of 100 or above, 50 for GIPRCNT values of 0, and 100 for GIPRCNT values of -100.

SMILES | growth
COc1ccccc1NCc1cccn1Cc1ccc(F)cc1 | 96.6%
Cn1ccnc1C(=O)/C=C/c1ccc(NC(=O)c2c(F)c(F)c(F)c(F)c2F)cc1 | 97.6%
Cc1noc(C)c1CSc1nc2ccccc2n1-c1ccccc1 | 90.9%
CCCCCc1ccc(S(=O)(=O)Nc2cccc(-c3csc(NC(=O)CCCCCN4CCN(CCO)CC4)n3)c2)cc1 | 81.1%
C#CC(=O)N(c1ccc(OC)cc1OC)C(C(=O)NCC(=O)OCC)c1cccs1 (stereo not given) | -54.7% (active)
NS(=O)(=O)c1ccc(Nc2cc(-c3ccccc3)nc(SCC(=O)c3ccccc3)n2)cc1 | 92.5%
c1ccc(C(c2nc3ncncc3[nH]2)N2CSc3nc4ncncc4n3C2)cc1 (stereo not given) | 55%
CC1=CC(=O)C2=C(C)CC(OC(=O)CCc3ccccc3)[C@@H]3[C@H](OC(=O)[C@@H]3C)[C@@H]12 (stereo not given in full) | 95.4%
CC(O)c1cc2ccccc2c(=O)o1 (stereo not given) | 99.8%
COc1cc(-c2nn(C(C)(C)C)cc2-c2ccnc(NCCCNS(=O)(=O)c3ccccc3)n2)ccc1Cl | 74.4%
O=C(NNc1nc2cc(F)ccc2n2c(CO)ccc12)c1cnccn1 | 22.8%
CCO/C=N/C1=C(C#N)C(c2ccc(Cl)cc2)c2sc3c(C)cccc3c2O1 (stereo not given) | 25.2%
NC/C(=C/F)COc1ccc2nc(NCc3cccnc3)oc2c1 | 92.8%
NS(=O)(=O)c1ccc(Nc2nc(N/N=C/c3c[nH]c4ccccc34)nc(Nc3ccccc3)n2)cc1 | 47.1%
C=C=COc1cccc(/C(N)=N/C(N)=N/c2nc3ccccc3s2)c1 | 75.9%
COC(=O)c1[nH]nc2c1C1(C(=O)c3cccc4cccc1c34)C(C#N)=C(N)O2 (stereo not given) | 95%
CCOC(=O)C(=O)/C(=C\c1ccc(Cl)cc1)C(=O)N1C(=S)NC(=O)C1CC(C)C (stereo not given) | 96.5%
Oc1ccc(CSc2nnc(-c3ccc(Cl)cc3)n2-c2ccccc2)c2cccnc12 | 31.2%
Cc1cc(S(=O)(=O)N(C)C)cc(NCC(=O)NC(=O)NCC(C)C)c1C | 94.5%
CS(=O)(=O)c1ccc(-c2nn(-c3ccccc3)cc2/C=N/NC(=O)c2nc(N)n[nH]2)cc1 | 96.3%

SMILES | growth
CCNC(=O)N1CCc2cc(OC)c(OCCc3ccc(OC)cc3)cc2C1c1ccc(Cl)cc1C (stereo not given) | 25.1%
CCO/C=N/C1=C(C#N)C(c2ccc(F)cc2)c2sc3c(CC)cccc3c2O1 (stereo not given) | 28.3%
CC(=O)Nc1cccc(Nc2nc(N[C@H](C)c3ccccc3)c3ccccc3n2)c1 | 52.3%
NC(N)=Nc1ccc(Oc2cccc(NC(N)=Nc3ccc(I)cc3F)c2)cn1 | 52.2%
O=C(Nc1nc2ccc([N+](=O)[O-])cc2s1)Nc1ccccc1Cl | 9.48% (active)
Oc1cccc2ccc(-c3nnc(SCc4ccc(O)c5ncccc45)o3)nc12 | 3.67% (active)
Cc1ccc(-n2cc(/C=N/NC(=O)c3nc(N)n[nH]3)c(-c3ccc(S(C)(=O)=O)cc3)n2)cc1 | 96.6%
Nc1nc(N)c2c(n1)NC(c1ccc(Cl)cc1)CC(c1ccc(Nc3nc(NCCO)nc(N4CCOCC4)n3)cc1)=N2 (stereo not given) | 85.2%
O=C(CCn1cc[n+](CC(=O)c2ccc(-c3ccccc3)cc2)c1)Nc1cccc2cccnc12 | 81.1%
O=C(CN1CCN(c2cc(=O)[nH]c3ccc(F)cc23)CC1)Nc1ccc(Cl)cc1 | 61.9%
CN1CCN(Cc2ccc(NC(=O)c3cncc(C#Cc4cnc5ccc(OCC6(C)COC6)nn45)c3)cc2C(F)(F)F)CC1 | -76.2% (active)
COc1ccc([C@@H]2c3[nH]c4ccccc4c3C[C@H]3C(=O)N(C4CCN(CC5CCCCC5)CC4)CC(=O)N23)c(OC)c1 | 93.3%
O=C1/C(=C/C=C/c2ccco2)SC(=S)N1c1ccccc1 | 70.7%
O=C(NNc1nc2cc(F)c(F)cc2n2c(CN3CC4CNCC4C3)ccc12)c1cnccn1 (stereo not given) | 26.7%
CCC(CC)N1C(=O)/C(=c2\sc3n(c2=O)NC2C(N=3)N(CC)C(=O)N2CC)c2ccccc21 (stereo not given) | 44.1%
CC[C@]12C=CCN3CC[C@@]4(c5cc(NC(=O)COc6cc(O)c7c(=O)cc(-c8ccccc8)oc7c6)c(OC)cc5N(C)[C@H]4[C@@](O)(C(=O)OC)[C@@H]1OC(C)=O)[C@@H]32 | -92.9% (active)
CCOc1ccccc1NC1=C(Cl)C(=O)c2nc(C)ccc2C1=O | -67.8% (active)
Cn1cc(-c2nc(N)nnc2-c2c[nH]c3ccc(Br)cc23)c2cc(Br)ccc21 | 48.7%
O=c1c2ccccc2nc(COc2ccccc2)n1NS(=O)(=O)c1ccc(Cl)cc1 | 82.8%
COc1cc(-c2nn(C(C)(C)C)cc2-c2ccnc(NCCCNS(=O)(=O)c3ccc(C)cc3)n2)ccc1Cl | 84.1%
